# Assay results reported in PubChem BioAssay (EPA / NIEHS).
# Calls of active or inactive are those of the source. How the source made its calls: active means hit-call score of the fitted dose curve at least 0.9, where 1 is the maximum; inactive means score below 0.9.
# Tests used:
# [1] = target: Bile acid receptor (Homo sapiens) (UniProt Q96RI1); assay: ATG_IR1_CIS: Attagene CIS-FACTORIAL HepG2 Assay for human Nuclear Receptor Subfamily 1 Group H Member 4 (NR1H4), IR1 submotif (AID 2282946); conditions: IR1 reporter transcription, actives raise or lower the signal
# Chain of Bile acid receptor (Homo sapiens) (Q96RI1 whole entry, looked up): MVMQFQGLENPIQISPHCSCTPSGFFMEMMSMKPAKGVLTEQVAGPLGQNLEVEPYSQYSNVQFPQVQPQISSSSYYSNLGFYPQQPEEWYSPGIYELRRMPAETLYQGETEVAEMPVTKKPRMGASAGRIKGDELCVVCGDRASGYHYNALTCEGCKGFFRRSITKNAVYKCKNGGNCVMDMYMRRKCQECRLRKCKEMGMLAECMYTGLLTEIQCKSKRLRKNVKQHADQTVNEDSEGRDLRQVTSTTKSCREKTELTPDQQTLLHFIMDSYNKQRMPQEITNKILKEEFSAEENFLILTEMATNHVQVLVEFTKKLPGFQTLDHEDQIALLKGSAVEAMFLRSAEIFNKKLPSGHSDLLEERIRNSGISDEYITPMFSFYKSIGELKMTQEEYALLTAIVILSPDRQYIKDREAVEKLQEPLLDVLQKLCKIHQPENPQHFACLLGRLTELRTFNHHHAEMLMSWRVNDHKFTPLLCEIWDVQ
# Procedure, shortened: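 Fluorescence of capillary-separated, HpaI-digested RT-PCR reporter products gave IR1-element mRNA induction in HepG2 cells 24 h after dosing. Endogenous transcription factors drove the cis-regulated reporters; activity was fitted bidirectionally against DMSO.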
# [2] = ATG_ISRE_CIS: Attagene CIS-FACTORIAL HepG2 Assay for human Interferon Regulatory Factor 1 (IRF1) binding to an Interferon-Stimulated Response Element (ISRE) (AID 2282948); conditions: HepG2 ISRE cis-reporter (Attagene), mRNA transcription readout; actives raise or lower the signal
# Procedure, shortened: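 Uses HepG2 liver cells transfected with cis-regulated reporters and measures mRNA 24 h post-dosing through RT-PCR, primer-extension labelling and capillary electrophoresis, with DMSO as negative control.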
# [3] = ATG_M_32_CIS: Attagene CIS-FACTORIAL HepG2 Assay for M32 Transcription Factor (Internal Marker) (AID 2282949); conditions: HepG2 Attagene cis-factorial M32 reporter, mRNA; actives raise or lower the signal;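 further: background control marker of the multiplexed CIS panel rather than a real target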
# Procedure, shortened: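 HepG2 transfectants (cis-regulated reporter transcription units) dosed 24 h. Reporter mRNA by RT-PCR plus CE, analysed as gain or loss relative to DMSO.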
# [4] = ATG_M_06_CIS: Attagene CIS-FACTORIAL HepG2 Assay for M06 Transcription Factor (Internal Marker) (AID 2282950); conditions: HepG2 Attagene CIS-FACTORIAL M06 internal marker reporter; actives raise or lower the signal
# Procedure, shortened: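 Cells (HepG2, transiently carrying cis-driven reporter units) receive chemical for 24 h before RNA isolation. Reporter cDNA is PCR-amplified, FAM-labelled by primer extension, HpaI-digested and sized on a capillary analyser.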
# [5] = target: Hypoxia-inducible factor 1-alpha (Homo sapiens) (UniProt Q16665); assay: ATG_HIF1a_CIS: Attagene CIS-FACTORIAL HepG2 Assay for human Hypoxia Inducible Factor 1 (HIF1A) (AID 2282951); conditions: HepG2 Attagene cis-factorial HIF1a reporter transcription; actives raise or lower the signal
# Chain of Hypoxia-inducible factor 1-alpha (Homo sapiens) (Q16665 whole entry, looked up): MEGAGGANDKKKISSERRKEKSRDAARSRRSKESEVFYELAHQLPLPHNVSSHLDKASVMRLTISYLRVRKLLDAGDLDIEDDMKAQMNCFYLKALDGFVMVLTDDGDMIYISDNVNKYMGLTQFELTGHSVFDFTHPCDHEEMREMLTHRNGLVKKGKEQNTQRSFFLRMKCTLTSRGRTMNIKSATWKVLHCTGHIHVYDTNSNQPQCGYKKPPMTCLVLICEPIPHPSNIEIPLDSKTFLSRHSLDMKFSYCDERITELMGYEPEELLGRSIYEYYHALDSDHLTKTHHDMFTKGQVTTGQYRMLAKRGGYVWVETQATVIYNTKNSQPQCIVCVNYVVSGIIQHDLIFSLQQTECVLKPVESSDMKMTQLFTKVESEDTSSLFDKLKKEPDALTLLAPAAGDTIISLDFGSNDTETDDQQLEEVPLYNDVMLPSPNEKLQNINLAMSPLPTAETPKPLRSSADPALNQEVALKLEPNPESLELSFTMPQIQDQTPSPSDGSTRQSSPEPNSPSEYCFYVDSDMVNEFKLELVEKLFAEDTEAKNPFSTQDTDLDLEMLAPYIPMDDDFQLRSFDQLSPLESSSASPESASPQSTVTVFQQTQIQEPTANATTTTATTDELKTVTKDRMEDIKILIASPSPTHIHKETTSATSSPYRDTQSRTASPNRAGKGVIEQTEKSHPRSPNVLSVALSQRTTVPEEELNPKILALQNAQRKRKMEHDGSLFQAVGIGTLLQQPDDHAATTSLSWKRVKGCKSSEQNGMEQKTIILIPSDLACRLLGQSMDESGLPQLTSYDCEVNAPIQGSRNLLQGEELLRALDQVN
# Procedure, shortened: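 HepG2, transient cis-reporter library, 24 h dosing. RNA → RT (oligo dT) → PCR → 6-FAM primer extension → HpaI → CE. Bidirectional curve fit vs DMSO.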
# [6] = target: Hepatocyte nuclear factor 6 (Homo sapiens) (UniProt Q9UBC0); assay: ATG_HNF6_CIS: Attagene CIS-FACTORIAL HepG2 Assay for human Hepatocyte Nuclear Factor 6 (HNF6) (AID 2282952); conditions: HepG2 Attagene cis-factorial HNF6 reporter transcription; actives raise or lower the signal
# Chain of Hepatocyte nuclear factor 6 (Homo sapiens) (Q9UBC0 whole entry, looked up, the tested form may be a part): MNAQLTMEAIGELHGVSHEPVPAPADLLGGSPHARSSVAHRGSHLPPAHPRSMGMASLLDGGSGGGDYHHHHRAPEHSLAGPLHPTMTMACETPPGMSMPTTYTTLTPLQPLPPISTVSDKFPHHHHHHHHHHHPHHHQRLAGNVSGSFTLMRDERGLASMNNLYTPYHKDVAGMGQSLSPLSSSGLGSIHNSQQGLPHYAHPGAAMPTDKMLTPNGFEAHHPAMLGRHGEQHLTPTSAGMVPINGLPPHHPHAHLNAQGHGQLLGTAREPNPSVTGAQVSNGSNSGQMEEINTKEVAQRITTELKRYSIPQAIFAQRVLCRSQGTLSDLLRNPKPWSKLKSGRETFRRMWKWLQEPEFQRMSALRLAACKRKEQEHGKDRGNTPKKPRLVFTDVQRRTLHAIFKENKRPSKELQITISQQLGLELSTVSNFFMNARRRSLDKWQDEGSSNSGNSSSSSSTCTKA
# Procedure, shortened: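 Using cis-element reporters in HepG2 liver cells, the assay tracks endogenous factor-driven transcription 24 h post-dosing. Signal comes from 6-FAM-labelled, HpaI-digested RT-PCR fragments, with gain or loss scored against DMSO.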
# [7] = target: Heat shock factor protein 1 (Homo sapiens) (UniProt Q00613); assay: ATG_HSE_CIS: Attagene CIS-FACTORIAL HepG2 Assay for human Heat Shock Transcription Factor 1 (HSE) (AID 2282953); conditions: HepG2 HSE cis-reporter, Attagene RNA transcription; actives raise or lower the signal
# Chain of Heat shock factor protein 1 (Homo sapiens) (Q00613 whole entry, looked up): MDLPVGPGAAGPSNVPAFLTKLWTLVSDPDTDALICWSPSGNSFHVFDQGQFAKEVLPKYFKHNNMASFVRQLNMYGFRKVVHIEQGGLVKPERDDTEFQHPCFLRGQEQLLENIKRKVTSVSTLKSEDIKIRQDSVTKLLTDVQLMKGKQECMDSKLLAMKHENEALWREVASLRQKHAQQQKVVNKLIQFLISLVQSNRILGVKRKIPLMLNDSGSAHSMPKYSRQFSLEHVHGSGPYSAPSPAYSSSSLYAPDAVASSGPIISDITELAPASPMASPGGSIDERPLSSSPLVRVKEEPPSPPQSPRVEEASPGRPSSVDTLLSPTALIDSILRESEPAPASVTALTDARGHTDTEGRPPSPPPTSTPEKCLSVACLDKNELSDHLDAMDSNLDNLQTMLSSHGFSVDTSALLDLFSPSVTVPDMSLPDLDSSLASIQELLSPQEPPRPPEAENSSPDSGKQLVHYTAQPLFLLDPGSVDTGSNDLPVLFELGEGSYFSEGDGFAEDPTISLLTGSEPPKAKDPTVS
# Procedure, shortened: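 Liver-derived HepG2 cells carry transiently introduced multiple reporter units governed by cis promoters. Reporter RNA measured 24 h post-dose through reverse transcription, PCR amplification, fluorescent labelling and capillary electrophoresis, normalised to DMSO.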
# [8] = ATG_MRE_CIS: Attagene CIS-FACTORIAL HepG2 Assay for human Metal Responsive Element (MRE) (AID 2282954); conditions: HepG2 MRE cis-reporter transcription, Attagene multiplex; actives raise or lower the signal
# Procedure, shortened: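 Measured here is mRNA induction from an MRE cis-element reporter in HepG2 after 24 h, quantified by fluorescence of labelled RT-PCR products on capillary electrophoresis; gain- and loss-of-signal fits use DMSO as baseline.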
# [9] = ATG_PBREM_CIS: Attagene CIS-FACTORIAL HepG2 Assay for human Phenobarbital-responsive Enhancer Module (PBREM) (AID 2282955); conditions: HepG2 PBREM cis-reporter, Attagene multiplexed transcription; actives raise or lower the signal
# Procedure, shortened: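 HepG2, transient MRTU transfection, 24 h dosing; RNA → oligo(dT) RT → PCR → 6-FAM extension → HpaI → CE. Bidirectional fit vs DMSO.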
# [10] = target: Paired box protein Pax-6 (Homo sapiens) (UniProt P26367); assay: ATG_Pax6_CIS: Attagene CIS-FACTORIAL HepG2 Assay for human Paired Box 6 (PAX6) (AID 2282956); conditions: HepG2 CIS-FACTORIAL PAX6 reporter transcription, RNA readout; actives raise or lower the signal
# Chain of Paired box protein Pax-6 (Homo sapiens) (P26367 whole entry, looked up): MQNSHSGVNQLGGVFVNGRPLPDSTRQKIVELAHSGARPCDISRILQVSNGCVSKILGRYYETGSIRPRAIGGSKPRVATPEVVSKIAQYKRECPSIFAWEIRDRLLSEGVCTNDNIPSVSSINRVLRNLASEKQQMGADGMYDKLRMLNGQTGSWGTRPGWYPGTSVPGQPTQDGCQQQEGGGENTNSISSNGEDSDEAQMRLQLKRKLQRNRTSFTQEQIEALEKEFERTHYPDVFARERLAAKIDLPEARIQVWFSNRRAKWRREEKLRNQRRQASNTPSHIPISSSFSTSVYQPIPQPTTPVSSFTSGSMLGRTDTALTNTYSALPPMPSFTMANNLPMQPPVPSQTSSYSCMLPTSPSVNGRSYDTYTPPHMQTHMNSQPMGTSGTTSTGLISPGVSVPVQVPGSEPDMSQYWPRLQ
# Procedure, shortened: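 DMSO-referenced bidirectional fits of reporter mRNA fluorescence; HepG2 with transient cis-promoter MRTUs, 24 h post-dose, RT-PCR plus capillary electrophoresis detection.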
# [11] = ATG_PXRE_CIS: Attagene CIS-FACTORIAL HepG2 Assay for human Pregnane X Receptor Element (PXRE) (AID 2282957); conditions: HepG2 Attagene CIS-FACTORIAL PXRE reporter, mRNA; actives raise or lower the signal
# Procedure, shortened: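 Using HepG2 transfected with multiple reporter transcription units, endogenous factor-driven transcription was scored as reporter mRNA after 24 h exposure.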
# [12] = ATG_PPRE_CIS: Attagene CIS-FACTORIAL HepG2 Assay for human Peroxisome Proliferator-activated Response Element (PPRE) (AID 2282958); conditions: HepG2 PPRE cis-element reporter, Attagene transcription factor profiling; actives raise or lower the signal
# Procedure, shortened: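 Transcript-level reporter induction in transfected HepG2 cells after 24 h chemical exposure, quantified by fluorescence from RT-PCR products separated by capillary electrophoresis.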
# [13] = ATG_RORE_CIS: Attagene CIS-FACTORIAL HepG2 Assay for human RAR-related Orphan Receptor Element (RORE) (AID 2282959); conditions: HepG2 Attagene cis-factorial RORE reporter, mRNA; actives raise or lower the signal
# Procedure, shortened: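 Multiplexed reporter assay measuring mRNA induction from a cis promoter element in transiently transfected HepG2 cells after 24 h treatment. Detection via RT-PCR and capillary electrophoresis fluorescence; DMSO serves as baseline.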
# [14] = ATG_Sox_CIS: Attagene CIS-FACTORIAL HepG2 Assay for human SRY-box transcription factor (SOX) (AID 2282960); conditions: HepG2 Attagene cis-factorial SOX reporter, mRNA; actives raise or lower the signal
# Procedure, shortened: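 Cells were transfected with reporter constructs under cis-regulatory promoters, then exposed to chemicals for 24 h. Reporter transcripts were quantified by fluorescence after RT-PCR and capillary electrophoresis; activity was fitted in both directions against DMSO.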
# [15] = target: Transcription factor Sp1 (Homo sapiens) (UniProt P08047); assay: ATG_Sp1_CIS: Attagene CIS-FACTORIAL HepG2 Assay for human Specificity Protein 1 (Sp1) (AID 2282961); conditions: HepG2 Sp1 cis-reporter transcription, actives raise or lower the signal
# Chain of Transcription factor Sp1 (Homo sapiens) (P08047 whole entry, looked up): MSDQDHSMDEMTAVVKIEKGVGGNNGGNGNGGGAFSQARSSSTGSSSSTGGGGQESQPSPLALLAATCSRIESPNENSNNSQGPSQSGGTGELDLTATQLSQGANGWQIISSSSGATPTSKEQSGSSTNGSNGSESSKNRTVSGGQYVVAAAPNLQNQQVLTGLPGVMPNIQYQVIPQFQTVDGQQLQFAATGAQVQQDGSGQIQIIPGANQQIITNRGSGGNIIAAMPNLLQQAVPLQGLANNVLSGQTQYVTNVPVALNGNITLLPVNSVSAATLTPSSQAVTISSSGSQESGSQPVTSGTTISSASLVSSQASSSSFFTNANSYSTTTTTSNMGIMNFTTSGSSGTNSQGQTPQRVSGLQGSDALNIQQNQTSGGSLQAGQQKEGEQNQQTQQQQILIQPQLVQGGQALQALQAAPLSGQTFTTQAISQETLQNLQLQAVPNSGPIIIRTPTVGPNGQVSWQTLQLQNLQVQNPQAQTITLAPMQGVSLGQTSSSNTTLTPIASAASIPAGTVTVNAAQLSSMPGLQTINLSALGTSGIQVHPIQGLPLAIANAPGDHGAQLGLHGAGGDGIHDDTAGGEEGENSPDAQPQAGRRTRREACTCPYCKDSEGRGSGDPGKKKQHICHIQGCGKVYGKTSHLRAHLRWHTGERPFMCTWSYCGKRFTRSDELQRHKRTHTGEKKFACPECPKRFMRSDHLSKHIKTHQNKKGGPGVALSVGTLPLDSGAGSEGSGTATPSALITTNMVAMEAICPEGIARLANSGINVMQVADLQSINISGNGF
# Procedure, shortened: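 Measures mRNA induction of an Sp1-linked reporter in HepG2 cells 24 h post-dosing. Multiplexed reporters read by RT-PCR and capillary electrophoresis; DMSO serves as negative control and baseline.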
# [16] = ATG_SREBP_CIS: Attagene CIS-FACTORIAL HepG2 Assay for human Sterol Regulatory Element Binding (SREBP) (AID 2282962); conditions: HepG2 Attagene cis-factorial SREBP reporter, mRNA; actives raise or lower the signal
# Procedure, shortened: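 In this cis-format assay, HepG2 liver cells express reporters controlled by promoter elements responsive to native transcription factors. Exposure lasts 24 h; reporter mRNA fluorescence from capillary electrophoresis gives the signal, fitted bidirectionally against DMSO.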
# [17] = target: Signal transducer and activator of transcription 3 (Homo sapiens) (UniProt P40763); assay: ATG_STAT3_CIS: Attagene CIS-FACTORIAL HepG2 Assay for human Signal Transducer and Activator of Transcription 3 (STAT3) (AID 2282963); conditions: HepG2, Attagene cis-factorial STAT3 reporter transcription; actives raise or lower the signal
# Chain of Signal transducer and activator of transcription 3 (Homo sapiens) (P40763 whole entry, looked up, the tested form may be a part): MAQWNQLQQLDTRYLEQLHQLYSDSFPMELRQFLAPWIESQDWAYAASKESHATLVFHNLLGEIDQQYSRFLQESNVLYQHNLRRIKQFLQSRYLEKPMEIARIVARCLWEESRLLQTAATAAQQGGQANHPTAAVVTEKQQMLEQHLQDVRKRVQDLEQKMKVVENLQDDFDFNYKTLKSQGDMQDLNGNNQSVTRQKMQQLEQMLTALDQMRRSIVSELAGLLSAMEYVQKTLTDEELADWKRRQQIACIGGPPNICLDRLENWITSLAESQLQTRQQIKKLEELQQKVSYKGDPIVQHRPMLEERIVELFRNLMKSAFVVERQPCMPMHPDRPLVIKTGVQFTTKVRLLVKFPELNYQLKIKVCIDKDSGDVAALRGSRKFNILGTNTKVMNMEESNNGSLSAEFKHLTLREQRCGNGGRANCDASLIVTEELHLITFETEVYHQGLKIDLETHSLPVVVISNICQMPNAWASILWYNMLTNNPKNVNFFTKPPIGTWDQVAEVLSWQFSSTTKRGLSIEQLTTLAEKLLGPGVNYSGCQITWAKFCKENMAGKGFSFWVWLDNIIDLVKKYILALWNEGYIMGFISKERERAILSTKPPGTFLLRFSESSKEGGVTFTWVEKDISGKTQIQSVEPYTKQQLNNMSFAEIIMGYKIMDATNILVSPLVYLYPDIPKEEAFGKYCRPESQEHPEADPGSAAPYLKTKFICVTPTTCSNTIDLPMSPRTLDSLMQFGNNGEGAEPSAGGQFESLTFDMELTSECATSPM
# Procedure, shortened: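 Fluorescence intensity of 6-FAM-labelled reporter fragments, separated by capillary electrophoresis after RT-PCR, gave the signal. Cells were HepG2 transfected with cis-element reporter units and treated 24 h; fitting was bidirectional relative to DMSO.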
# [18] = ATG_TA_CIS: Attagene CIS-FACTORIAL HepG2 Assay for human TA Basal Promoter (AID 2282964); conditions: HepG2 Attagene CIS-factorial TA basal promoter reporter; actives raise or lower the signal
# Procedure, shortened: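 Background internal-marker endpoint from a 52-component HepG2 cis-reporter panel. Cells treated 24 h; reporter transcripts quantified via RT-PCR and CE fluorescence against DMSO baseline.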
# [19] = ATG_GRE_CIS: Attagene CIS-FACTORIAL HepG2 Assay for human Glucocorticoid Response Elements (GRE) (AID 2282947); conditions: HepG2 GRE cis-reporter, Attagene multiplex mRNA; actives raise or lower the signal
# Procedure, shortened: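 Fluorescence intensity of reporter-specific cDNA fragments, separated by capillary electrophoresis, provides the signal. Constructs carry cis-regulating promoters in transiently transfected HepG2 liver cells; 24 h incubation; fitting is bidirectional against DMSO.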
# [20] = ATG_TCF_b_cat_CIS: Attagene CIS-FACTORIAL HepG2 Assay for human T-Cell-Factor with beta-catenin (TCF/b-cat) (AID 2282965); conditions: HepG2 TCF/beta-catenin cis-reporter transcription, actives raise or lower the signal
# Procedure, shortened: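 Cells of the HepG2 line carry transiently transfected reporter units whose promoters respond to endogenous factors. Twenty-four hours post-dosing, reporter mRNA induction is measured by fluorescent RT-PCR and capillary electrophoresis, with DMSO as baseline.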
smiles,measurement,setting,value
CCCCOC(=O)c1ccccc1C(=O)O,outcome,[1],inactive
same,outcome,[2],inactive
same,outcome,[3],inactive
same,outcome,[4],inactive
same,outcome,[5],inactive
same,outcome,[6],inactive
same,outcome,[7],inactive
same,outcome,[8],inactive
same,outcome,[9],inactive
same,outcome,[10],inactive
same,outcome,[11],inactive
same,outcome,[12],inactive
same,outcome,[13],inactive
same,outcome,[14],inactive
same,outcome,[15],inactive
same,outcome,[16],inactive
same,outcome,[17],inactive
same,outcome,[18],inactive
Nc1c(Cl)cc([N+](=O)[O-])cc1Cl,outcome,[1],inactive
same,AC50,[19],86.3 µM (active)
same,outcome,[2],inactive
same,outcome,[3],inactive
same,outcome,[4],inactive
same,outcome,[5],inactive
same,outcome,[6],inactive
same,outcome,[7],inactive
same,AC50,[8],64.6 µM (active)
same,outcome,[9],inactive
same,outcome,[10],inactive
same,AC50,[11],44.2 µM (active)
same,AC50,[12],34.4 µM (active)
same,outcome,[13],inactive
same,outcome,[14],inactive
same,outcome,[15],inactive
same,outcome,[16],inactive
same,AC50,[17],75.9 µM (active)
same,outcome,[18],inactive
same,outcome,[20],inactive
CC(Oc1cccc(Cl)c1)C(=O)O (stereo not given),outcome,[1],inactive
same,outcome,[19],inactive
same,outcome,[2],inactive
same,outcome,[3],inactive
same,outcome,[4],inactive
same,outcome,[6],inactive
same,outcome,[7],inactive
same,outcome,[8],inactive
same,outcome,[9],inactive
same,outcome,[10],inactive
same,outcome,[11],inactive
same,outcome,[12],inactive
same,outcome,[13],inactive
same,outcome,[14],inactive
same,outcome,[15],inactive
same,outcome,[16],inactive
same,outcome,[17],inactive
same,outcome,[18],inactive
CNc1cnn(-c2cccc(C(F)(F)F)c2)c(=O)c1Cl,outcome,[1],inactive
same,outcome,[19],inactive
same,outcome,[2],inactive
same,outcome,[3],inactive
same,outcome,[4],inactive
same,outcome,[6],inactive
same,AC50,[7],10.4 µM (active)
same,outcome,[8],inactive
same,outcome,[9],inactive
same,outcome,[10],inactive
same,AC50,[11],20.1 µM (active)
same,outcome,[12],inactive
same,AC50,[13],27.6 µM (active)
same,outcome,[14],inactive
same,outcome,[15],inactive
same,outcome,[16],inactive
same,outcome,[17],inactive
same,outcome,[18],inactive
same,outcome,[20],inactive
